Test results as given in PubChem BioAssay (EPA / NIEHS).
The source made the active and inactive calls. Rule for the calls: active = hit-call score of the fitted dose curve at least 0.9, where 1 is the maximum; inactive = score below 0.9.

What was measured:
[1] = ATG_GLI_CIS: Attagene CIS-FACTORIAL HepG2 Assay for human Zinc Finger Protein GLI1 (AID 2282945); settings: HepG2, Attagene cis-factorial reporter mRNA, GLI element; actives raise or lower the signal
In short: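 Bidirectional curve fits relative to DMSO, using reporter mRNA levels from RT-PCR plus capillary electrophoresis. Cells were HepG2 transiently carrying cis-regulated reporter constructs, harvested 24 h after dosing.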

[2] = target: Bile acid receptor (Homo sapiens) (UniProt Q96RI1); experiment: ATG_IR1_CIS: Attagene CIS-FACTORIAL HepG2 Assay for human Nuclear Receptor Subfamily 1 Group H Member 4 (NR1H4), IR1 submotif (AID 2282946); settings: IR1 reporter transcription, actives raise or lower the signal
Sequence of Bile acid receptor (Homo sapiens) (Q96RI1 whole entry, looked up): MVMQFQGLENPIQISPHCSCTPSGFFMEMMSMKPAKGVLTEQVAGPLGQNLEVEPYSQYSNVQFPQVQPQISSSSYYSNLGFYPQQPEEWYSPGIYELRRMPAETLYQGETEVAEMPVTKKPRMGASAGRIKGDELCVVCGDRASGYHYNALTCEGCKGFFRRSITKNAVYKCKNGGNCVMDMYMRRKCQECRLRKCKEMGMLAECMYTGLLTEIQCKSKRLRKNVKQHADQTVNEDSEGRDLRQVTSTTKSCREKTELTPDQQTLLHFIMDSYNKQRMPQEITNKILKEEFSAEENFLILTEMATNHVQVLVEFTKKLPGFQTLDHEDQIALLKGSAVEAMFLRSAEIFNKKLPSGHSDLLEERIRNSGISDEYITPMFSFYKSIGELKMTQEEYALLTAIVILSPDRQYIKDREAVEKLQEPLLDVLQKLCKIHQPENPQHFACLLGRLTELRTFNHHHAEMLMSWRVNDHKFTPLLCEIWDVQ
In short: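 HepG2 cells transiently transfected with multiplexed cis-element reporter units read endogenous transcription factor activity. After 24 h compound exposure, reporter mRNA was quantified by RT-PCR, fluorescent labelling, HpaI digestion and capillary electrophoresis; bidirectional fitting versus DMSO baseline.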

[3] = ATG_GRE_CIS: Attagene CIS-FACTORIAL HepG2 Assay for human Glucocorticoid Response Elements (GRE) (AID 2282947); settings: HepG2 GRE cis-reporter, Attagene multiplex mRNA; actives raise or lower the signal
In short: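 Reporter transcripts read by RT-PCR with capillary electrophoresis fluorescence after a 24 h chemical exposure of HepG2 cells transiently transfected with multiple cis-element reporter units. Gain or loss fitted against DMSO.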

[4] = ATG_ISRE_CIS: Attagene CIS-FACTORIAL HepG2 Assay for human Interferon Regulatory Factor 1 (IRF1) binding to an Interferon-Stimulated Response Element (ISRE) (AID 2282948); settings: HepG2 ISRE cis-reporter (Attagene), mRNA transcription readout; actives raise or lower the signal
In short: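 Signal reflects induction or loss of ISRE-linked reporter mRNA in transiently transfected HepG2 cells after a 24 h treatment, detected by fluorescent RT-PCR fragments on capillary electrophoresis and normalised to DMSO.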

[5] = ATG_M_32_CIS: Attagene CIS-FACTORIAL HepG2 Assay for M32 Transcription Factor (Internal Marker) (AID 2282949); settings: HepG2 Attagene cis-factorial M32 reporter, mRNA; actives raise or lower the signal;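 note: background control marker of the multiplexed CIS panel rather than a real target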
In short: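 HepG2 transfectants (cis-regulated reporter transcription units) dosed 24 h. Reporter mRNA by RT-PCR plus CE, analysed as gain or loss relative to DMSO.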

[6] = ATG_M_06_CIS: Attagene CIS-FACTORIAL HepG2 Assay for M06 Transcription Factor (Internal Marker) (AID 2282950); settings: HepG2 Attagene CIS-FACTORIAL M06 internal marker reporter; actives raise or lower the signal
In short: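 Cells (HepG2, transiently carrying cis-driven reporter units) receive chemical for 24 h before RNA isolation. Reporter cDNA is PCR-amplified, FAM-labelled by primer extension, HpaI-digested and sized on a capillary analyser.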

[7] = target: Hypoxia-inducible factor 1-alpha (Homo sapiens) (UniProt Q16665); experiment: ATG_HIF1a_CIS: Attagene CIS-FACTORIAL HepG2 Assay for human Hypoxia Inducible Factor 1 (HIF1A) (AID 2282951); settings: HepG2 Attagene cis-factorial HIF1a reporter transcription; actives raise or lower the signal
Sequence of Hypoxia-inducible factor 1-alpha (Homo sapiens) (Q16665 whole entry, looked up): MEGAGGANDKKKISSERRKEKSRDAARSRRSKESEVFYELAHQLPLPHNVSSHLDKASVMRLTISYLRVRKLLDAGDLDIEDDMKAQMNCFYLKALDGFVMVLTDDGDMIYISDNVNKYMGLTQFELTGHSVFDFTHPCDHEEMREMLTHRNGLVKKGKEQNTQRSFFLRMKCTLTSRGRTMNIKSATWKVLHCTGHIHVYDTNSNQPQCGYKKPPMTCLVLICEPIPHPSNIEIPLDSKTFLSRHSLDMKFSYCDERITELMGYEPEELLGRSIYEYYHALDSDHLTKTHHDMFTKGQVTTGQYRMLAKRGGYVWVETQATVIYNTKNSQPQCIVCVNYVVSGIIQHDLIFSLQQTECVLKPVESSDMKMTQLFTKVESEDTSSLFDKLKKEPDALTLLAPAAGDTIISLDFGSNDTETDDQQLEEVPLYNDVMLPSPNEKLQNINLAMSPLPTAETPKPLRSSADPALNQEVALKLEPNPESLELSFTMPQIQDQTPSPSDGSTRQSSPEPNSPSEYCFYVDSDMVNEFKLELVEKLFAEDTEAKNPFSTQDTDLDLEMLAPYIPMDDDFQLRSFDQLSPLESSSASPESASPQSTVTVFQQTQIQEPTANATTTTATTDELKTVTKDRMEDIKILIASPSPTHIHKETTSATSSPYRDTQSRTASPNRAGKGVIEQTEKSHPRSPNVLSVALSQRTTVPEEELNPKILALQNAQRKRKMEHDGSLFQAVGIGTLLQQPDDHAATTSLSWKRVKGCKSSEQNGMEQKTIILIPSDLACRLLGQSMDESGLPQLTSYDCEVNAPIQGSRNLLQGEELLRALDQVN
In short: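 Endogenous-TF cis reporter readout, human HepG2 cells, 24 h incubation; mRNA detected via RT-PCR and capillary electrophoresis fluorescence; DMSO-normalised bidirectional fitting.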

[8] = target: Hepatocyte nuclear factor 6 (Homo sapiens) (UniProt Q9UBC0); experiment: ATG_HNF6_CIS: Attagene CIS-FACTORIAL HepG2 Assay for human Hepatocyte Nuclear Factor 6 (HNF6) (AID 2282952); settings: HepG2 Attagene cis-factorial HNF6 reporter transcription; actives raise or lower the signal
Sequence of Hepatocyte nuclear factor 6 (Homo sapiens) (Q9UBC0 whole entry, looked up): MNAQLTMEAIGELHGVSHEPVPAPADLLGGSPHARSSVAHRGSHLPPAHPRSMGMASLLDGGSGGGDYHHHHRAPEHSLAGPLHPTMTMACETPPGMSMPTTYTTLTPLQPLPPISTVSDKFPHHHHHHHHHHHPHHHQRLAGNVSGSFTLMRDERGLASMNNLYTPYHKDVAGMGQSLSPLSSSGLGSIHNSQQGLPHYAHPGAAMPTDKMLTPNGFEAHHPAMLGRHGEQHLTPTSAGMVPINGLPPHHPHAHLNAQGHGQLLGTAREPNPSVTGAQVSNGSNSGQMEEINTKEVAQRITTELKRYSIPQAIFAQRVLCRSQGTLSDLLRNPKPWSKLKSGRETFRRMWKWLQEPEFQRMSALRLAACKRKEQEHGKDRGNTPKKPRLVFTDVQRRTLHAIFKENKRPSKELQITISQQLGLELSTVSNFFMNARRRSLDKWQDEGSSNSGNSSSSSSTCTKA
In short: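 Endogenous transcription factor activity in human HepG2 liver cells was captured through cis-regulated reporter constructs. After 24 h treatment, reporter mRNA was measured by RT-PCR with capillary electrophoresis, and activity was fitted in both directions relative to DMSO.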

[9] = target: Heat shock factor protein 1 (Homo sapiens) (UniProt Q00613); experiment: ATG_HSE_CIS: Attagene CIS-FACTORIAL HepG2 Assay for human Heat Shock Transcription Factor 1 (HSE) (AID 2282953); settings: HepG2 HSE cis-reporter, Attagene RNA transcription; actives raise or lower the signal
Sequence of Heat shock factor protein 1 (Homo sapiens) (Q00613 whole entry, looked up): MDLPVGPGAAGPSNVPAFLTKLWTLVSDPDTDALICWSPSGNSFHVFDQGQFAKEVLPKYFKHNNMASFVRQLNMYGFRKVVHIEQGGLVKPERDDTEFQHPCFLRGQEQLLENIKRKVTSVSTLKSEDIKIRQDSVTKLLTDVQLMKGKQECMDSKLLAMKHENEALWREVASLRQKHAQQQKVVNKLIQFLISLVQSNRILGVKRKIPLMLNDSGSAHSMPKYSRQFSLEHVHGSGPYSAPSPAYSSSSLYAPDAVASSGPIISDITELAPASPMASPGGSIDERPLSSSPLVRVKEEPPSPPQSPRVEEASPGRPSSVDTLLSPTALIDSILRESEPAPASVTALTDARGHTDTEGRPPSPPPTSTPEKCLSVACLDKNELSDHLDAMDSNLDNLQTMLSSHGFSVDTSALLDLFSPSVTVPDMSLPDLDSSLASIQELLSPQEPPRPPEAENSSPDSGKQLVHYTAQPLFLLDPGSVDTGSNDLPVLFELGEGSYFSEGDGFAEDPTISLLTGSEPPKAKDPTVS
In short: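 Liver-derived HepG2 cells carry transiently introduced multiple reporter units governed by cis promoters. Reporter RNA measured 24 h post-dose through reverse transcription, PCR amplification, fluorescent labelling and capillary electrophoresis, normalised to DMSO.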

[10] = ATG_MRE_CIS: Attagene CIS-FACTORIAL HepG2 Assay for human Metal Responsive Element (MRE) (AID 2282954); settings: HepG2 MRE cis-reporter transcription, Attagene multiplex; actives raise or lower the signal
In short: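 Endogenous MRE-dependent transcription read as reporter mRNA in transiently transfected human HepG2 cells at 24 h. RNA reverse-transcribed, PCR-amplified, labelled and resolved by capillary electrophoresis; gain or loss relative to DMSO.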

[11] = target: Paired box protein Pax-6 (Homo sapiens) (UniProt P26367); experiment: ATG_Pax6_CIS: Attagene CIS-FACTORIAL HepG2 Assay for human Paired Box 6 (PAX6) (AID 2282956); settings: HepG2 CIS-FACTORIAL PAX6 reporter transcription, RNA readout; actives raise or lower the signal
Sequence of Paired box protein Pax-6 (Homo sapiens) (P26367 whole entry, looked up): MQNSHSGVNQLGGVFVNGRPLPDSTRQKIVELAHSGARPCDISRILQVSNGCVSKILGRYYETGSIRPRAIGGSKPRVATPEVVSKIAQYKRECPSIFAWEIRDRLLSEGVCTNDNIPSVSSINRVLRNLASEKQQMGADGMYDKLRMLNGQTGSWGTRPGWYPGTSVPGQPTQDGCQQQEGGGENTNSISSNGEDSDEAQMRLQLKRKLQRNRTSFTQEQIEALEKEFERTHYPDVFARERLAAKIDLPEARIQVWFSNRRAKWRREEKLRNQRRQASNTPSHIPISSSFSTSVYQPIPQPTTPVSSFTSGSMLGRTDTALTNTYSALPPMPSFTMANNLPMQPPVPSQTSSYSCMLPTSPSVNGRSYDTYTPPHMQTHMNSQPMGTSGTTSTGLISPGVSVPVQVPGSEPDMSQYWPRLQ
In short: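 Values derive from bidirectional curve fitting of reporter mRNA signal relative to DMSO. HepG2 cells bearing transfected cis-regulated MRTUs were exposed for 24 h; transcripts were read by RT-PCR and capillary electrophoresis.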

[12] = ATG_PXRE_CIS: Attagene CIS-FACTORIAL HepG2 Assay for human Pregnane X Receptor Element (PXRE) (AID 2282957); settings: HepG2 Attagene CIS-FACTORIAL PXRE reporter, mRNA; actives raise or lower the signal
In short: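 Endogenous transcription factor activity in HepG2 was gauged through induction of reporter mRNA driven by a cis-regulating promoter element, sampled 24 h post-treatment. Activity was fitted in both directions against DMSO negative control.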

[13] = ATG_PPRE_CIS: Attagene CIS-FACTORIAL HepG2 Assay for human Peroxisome Proliferator-activated Response Element (PPRE) (AID 2282958); settings: HepG2 PPRE cis-element reporter, Attagene transcription factor profiling; actives raise or lower the signal
In short: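 After human HepG2 hepatoma cells were transiently transfected with cis-promoter reporter constructs, they were exposed to test chemicals for 24 hours. Reporter RNA was then reverse-transcribed, PCR-amplified, FAM-labeled, HpaI-digested and quantified by capillary electrophoresis.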

[14] = ATG_RORE_CIS: Attagene CIS-FACTORIAL HepG2 Assay for human RAR-related Orphan Receptor Element (RORE) (AID 2282959); settings: HepG2 Attagene cis-factorial RORE reporter, mRNA; actives raise or lower the signal
In short: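 Measured here: transcript induction of a cis-regulated reporter in HepG2 cells transiently transfected via FuGene 6. After 24 h, RNA was processed by RT-PCR and fluorescent capillary electrophoresis; DMSO defined baseline activity.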

[15] = ATG_Sox_CIS: Attagene CIS-FACTORIAL HepG2 Assay for human SRY-box transcription factor (SOX) (AID 2282960); settings: HepG2 Attagene cis-factorial SOX reporter, mRNA; actives raise or lower the signal
In short: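 Using transiently transfected HepG2 cells, reporter transcription driven by cis elements was assessed 24 h after dosing. Signal was fluorescence of capillary-separated RT-PCR products, with DMSO defining baseline activity.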

[16] = target: Transcription factor Sp1 (Homo sapiens) (UniProt P08047); experiment: ATG_Sp1_CIS: Attagene CIS-FACTORIAL HepG2 Assay for human Specificity Protein 1 (Sp1) (AID 2282961); settings: HepG2 Sp1 cis-reporter transcription, actives raise or lower the signal
Sequence of Transcription factor Sp1 (Homo sapiens) (P08047 whole entry, looked up): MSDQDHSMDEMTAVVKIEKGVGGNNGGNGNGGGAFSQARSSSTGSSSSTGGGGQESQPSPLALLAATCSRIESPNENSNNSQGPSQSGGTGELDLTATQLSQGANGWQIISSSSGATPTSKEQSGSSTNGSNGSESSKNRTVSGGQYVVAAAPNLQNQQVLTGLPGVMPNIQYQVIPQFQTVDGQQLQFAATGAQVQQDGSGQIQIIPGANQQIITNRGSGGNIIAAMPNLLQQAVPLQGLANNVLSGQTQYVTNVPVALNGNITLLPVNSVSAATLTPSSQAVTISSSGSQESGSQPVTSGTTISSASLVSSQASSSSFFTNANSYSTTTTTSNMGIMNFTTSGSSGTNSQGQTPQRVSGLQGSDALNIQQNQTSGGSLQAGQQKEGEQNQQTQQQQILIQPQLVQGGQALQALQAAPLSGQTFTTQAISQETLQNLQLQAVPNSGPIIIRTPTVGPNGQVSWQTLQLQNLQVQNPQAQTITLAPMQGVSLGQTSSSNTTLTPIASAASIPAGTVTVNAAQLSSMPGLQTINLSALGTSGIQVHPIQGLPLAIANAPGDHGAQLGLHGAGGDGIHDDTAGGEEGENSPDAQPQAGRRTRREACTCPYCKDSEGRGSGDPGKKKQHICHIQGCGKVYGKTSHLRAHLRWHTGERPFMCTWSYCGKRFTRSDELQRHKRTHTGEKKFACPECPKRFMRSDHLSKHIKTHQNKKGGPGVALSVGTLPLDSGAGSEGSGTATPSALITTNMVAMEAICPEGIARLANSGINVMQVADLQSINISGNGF
In short: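 After transient transfection of HepG2 cells with cis-promoter reporter units and 24 h chemical treatment, reporter transcripts were quantified by RT-PCR and capillary electrophoresis fluorescence. Gain- and loss-of-signal fitted against DMSO.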

[17] = ATG_SREBP_CIS: Attagene CIS-FACTORIAL HepG2 Assay for human Sterol Regulatory Element Binding (SREBP) (AID 2282962); settings: HepG2 Attagene cis-factorial SREBP reporter, mRNA; actives raise or lower the signal
In short: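 Values derive from bidirectional curve fitting with DMSO as baseline. The underlying measurement is reporter mRNA from cis-element-regulated units in transiently transfected HepG2, quantified by RT-PCR and capillary electrophoresis after 24 h exposure.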

[18] = target: Signal transducer and activator of transcription 3 (Homo sapiens) (UniProt P40763); experiment: ATG_STAT3_CIS: Attagene CIS-FACTORIAL HepG2 Assay for human Signal Transducer and Activator of Transcription 3 (STAT3) (AID 2282963); settings: HepG2, Attagene cis-factorial STAT3 reporter transcription; actives raise or lower the signal
Sequence of Signal transducer and activator of transcription 3 (Homo sapiens) (P40763 whole entry, looked up): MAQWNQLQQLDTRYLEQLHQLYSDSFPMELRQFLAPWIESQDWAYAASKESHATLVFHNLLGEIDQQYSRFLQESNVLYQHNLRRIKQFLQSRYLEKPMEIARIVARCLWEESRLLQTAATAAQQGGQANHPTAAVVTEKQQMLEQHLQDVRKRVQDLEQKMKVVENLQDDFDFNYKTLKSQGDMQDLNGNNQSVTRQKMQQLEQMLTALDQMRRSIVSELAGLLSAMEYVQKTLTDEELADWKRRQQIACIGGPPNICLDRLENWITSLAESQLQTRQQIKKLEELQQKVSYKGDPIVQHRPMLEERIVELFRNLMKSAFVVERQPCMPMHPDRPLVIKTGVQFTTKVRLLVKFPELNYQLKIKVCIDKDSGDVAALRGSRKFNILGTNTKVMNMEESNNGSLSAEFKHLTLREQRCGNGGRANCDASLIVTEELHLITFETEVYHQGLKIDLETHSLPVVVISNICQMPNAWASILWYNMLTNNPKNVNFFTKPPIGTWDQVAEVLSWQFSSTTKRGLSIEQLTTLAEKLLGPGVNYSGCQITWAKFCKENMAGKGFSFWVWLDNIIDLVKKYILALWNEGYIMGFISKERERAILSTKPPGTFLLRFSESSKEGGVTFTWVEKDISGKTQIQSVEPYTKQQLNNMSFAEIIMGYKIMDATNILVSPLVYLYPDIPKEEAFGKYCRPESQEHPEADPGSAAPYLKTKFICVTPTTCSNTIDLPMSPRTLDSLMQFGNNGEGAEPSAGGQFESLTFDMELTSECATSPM
In short: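 Readout is reporter transcript quantified by RT-PCR and capillary electrophoresis, with 6-FAM primer extension and HpaI digestion. Total RNA is taken 24 h after dosing transiently transfected HepG2 carrying cis-regulated reporter units. Bidirectional fit against DMSO.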

[19] = ATG_TA_CIS: Attagene CIS-FACTORIAL HepG2 Assay for human TA Basal Promoter (AID 2282964); settings: HepG2 Attagene CIS-factorial TA basal promoter reporter; actives raise or lower the signal
In short: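 Background internal-marker endpoint from a 52-component HepG2 cis-reporter panel. Cells treated 24 h; reporter transcripts quantified via RT-PCR and CE fluorescence against DMSO baseline.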

[20] = ATG_PBREM_CIS: Attagene CIS-FACTORIAL HepG2 Assay for human Phenobarbital-responsive Enhancer Module (PBREM) (AID 2282955); settings: HepG2 PBREM cis-reporter, Attagene multiplexed transcription; actives raise or lower the signal
In short: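 Readout: reporter mRNA, fluorescent RT-PCR fragments separated by capillary electrophoresis. System: HepG2 transiently transfected with cis-regulated reporter units. Exposure: 24 h. Analysis: bidirectional, DMSO baseline.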

CCCCC(CC)COP(=O)(Oc1ccccc1)Oc1ccccc1 (stereo unspecified)
AC50 [1]: 100 µM (active)
AC50 [2]: 25.6 µM (active)
outcome [3]: inactive
outcome [4]: inactive
outcome [5]: inactive
outcome [6]: inactive
AC50 [7]: 100 µM (active)
outcome [8]: inactive
AC50 [9]: 72 µM (active)
AC50 [10]: 50.1 µM (active)
AC50 [11]: 100 µM (active)
AC50 [12]: 0.516 µM (active)
AC50 [13]: 37.7 µM (active)
outcome [14]: inactive
outcome [15]: inactive
AC50 [16]: 126 µM (active)
AC50 [17]: 35.4 µM (active)
outcome [18]: inactive
AC50 [19]: 55.3 µM (active)

CCCCc1ccccc1
outcome [1]: inactive
outcome [2]: inactive
outcome [3]: inactive
outcome [4]: inactive
outcome [5]: inactive
outcome [6]: inactive
AC50 [7]: 59.2 µM (active)
outcome [8]: inactive
outcome [10]: inactive
outcome [20]: inactive
outcome [11]: inactive
outcome [12]: inactive
outcome [13]: inactive
outcome [14]: inactive
outcome [15]: inactive
outcome [16]: inactive
outcome [17]: inactive
outcome [18]: inactive
outcome [19]: inactive

COP(N)(=S)OC
outcome [1]: inactive
outcome [2]: inactive
outcome [3]: inactive
outcome [4]: inactive
outcome [5]: inactive
outcome [6]: inactive
outcome [7]: inactive
outcome [8]: inactive
outcome [9]: inactive
outcome [10]: inactive
outcome [11]: inactive
AC50 [12]: 47 µM (active)
outcome [13]: inactive
outcome [14]: inactive
outcome [15]: inactive
outcome [16]: inactive
outcome [17]: inactive
outcome [18]: inactive
outcome [19]: inactive

Cc1cc(C)c(C(=O)P(=O)(c2ccccc2)c2ccccc2)c(C)c1
AC50 [1]: 60 µM (active)
AC50 [2]: 12.8 µM (active)
AC50 [3]: 57.7 µM (active)
outcome [4]: inactive
AC50 [5]: 53.1 µM (active)
AC50 [6]: 60.7 µM (active)
outcome [7]: inactive
AC50 [8]: 50.7 µM (active)
AC50 [9]: 62.5 µM (active)
AC50 [10]: 17.9 µM (active)
outcome [11]: inactive
AC50 [12]: 0.199 µM (active)
outcome [13]: inactive
AC50 [14]: 51 µM (active)
outcome [15]: inactive
outcome [16]: inactive
AC50 [17]: 41.1 µM (active)
AC50 [18]: 53.7 µM (active)
AC50 [19]: 45 µM (active)

CCC(C)(C)c1ccc(O)cc1
outcome [1]: inactive
AC50 [2]: 33.4 µM (active)
outcome [3]: inactive
outcome [4]: inactive
outcome [5]: inactive
outcome [6]: inactive
AC50 [7]: 33.4 µM (active)
outcome [8]: inactive
outcome [9]: inactive
outcome [10]: inactive
outcome [11]: inactive
AC50 [12]: 9.13 µM (active)
outcome [14]: inactive
outcome [15]: inactive
outcome [16]: inactive
AC50 [17]: 20 µM (active)
outcome [18]: inactive
outcome [19]: inactive

CCCCc1ccc(O)cc1
outcome [1]: inactive
outcome [2]: inactive
outcome [3]: inactive
outcome [4]: inactive
outcome [5]: inactive
outcome [6]: inactive
AC50 [7]: 164 µM (active)
AC50 [9]: 139 µM (active)
outcome [10]: inactive
outcome [20]: inactive
outcome [11]: inactive
outcome [12]: inactive
outcome [13]: inactive
outcome [14]: inactive
outcome [15]: inactive
outcome [16]: inactive
outcome [17]: inactive
outcome [18]: inactive
outcome [19]: inactive

CCOP(=S)(OCC)SCS(=O)(=O)CC
outcome [1]: inactive
outcome [2]: inactive
outcome [3]: inactive
outcome [4]: inactive
outcome [5]: inactive
outcome [6]: inactive
outcome [7]: inactive
outcome [8]: inactive
outcome [9]: inactive
outcome [10]: inactive
outcome [11]: inactive
AC50 [12]: 11.3 µM (active)
outcome [13]: inactive
outcome [15]: inactive
outcome [16]: inactive
outcome [17]: inactive
outcome [18]: inactive
outcome [19]: inactive
